Experimental data: PubChem BioAssay (NCI)
Where “and” joins values, the source holds several entries; their conditions need not be identical. Equal entries are not always repeated. This is part of a sample that, as a whole, favours compounds with a hit. Of some 79,000 tested, about 15% had one in any assay. Calls of active or inactive are those of the source. Cut-off read from the data, not from the text of the source: active = growth inhibition above about 70%; inactive = the rest.

Assay: NCI Yeast Anticancer Drug Screen. Data for the mec2-1 strain (AID 157)
Details: S. cerevisiae mec2-1 strain, active compounds read high; at 50.0 µM unless noted
Protocol: Growth inhibition of yeast strains with defined genetic alterations is measured as a screen for potential anti-cancer activity. Selected strains with alterations in DNA damage repair or cell cycle control were exposed to compounds and growth inhibition was measured relative to vehicle treated controls. The strain used in this assay is mec2-1

**Q.** With `CCOC(=O)c1cccc(N)c1C(=O)OCCN(CC)CC` as the molecule, how does the growth inhibition read?
**A.** Its growth inhibition is 0.15% (inactive).

**Q.** With `CC1=C(C)C(C#N)(C(=O)CBr)C(=N)O1` (stereo not given) as the molecule, how does the growth inhibition read?
**A.** The growth inhibition was 28.1% (inactive).

**Q.** Which growth inhibition does the source give for `CCN(CC)CCCC(C)NCC1C(O)CCC2CN3CCc4c([nH]c5ccccc45)C3CC21` (stereo not given) here?
**A.** The growth inhibition was 9.45% (inactive).

**Q.** For `N#CCC(=O)OCCCc1ccccc1`, which growth inhibition is on record?
**A.** Its growth inhibition is 9.2% (inactive).

**Q.** For `CCCCCCSC(=O)NC(C)=O`, which growth inhibition is on record?
**A.** Its growth inhibition is -0.95% (inactive).

**Q.** Which growth inhibition does the source give for `C=C[C@]1(C)C=C2CC[C@@H]3[C@](C)(CCC[C@@]3(C)C(=O)O)[C@H]2CC1` here?
**A.** Its growth inhibition is 8.7% (inactive).

**Q.** Which growth inhibition does the source give for `CCCC(C)C(=O)OCc1ccccc1` (stereo not given) here?
**A.** Its growth inhibition is -9.5% (inactive).

**Q.** Which growth inhibition does the source give for `O=C(O)c1cccc2c(=O)c3ccccc3oc12` here?
**A.** Its growth inhibition is -39.8% (inactive).

**Q.** With `CC(=O)C[N+](C)(C)C` as the molecule, how does the growth inhibition read?
**A.** Its growth inhibition is -17.1% (inactive).

**Q.** Which growth inhibition does the source give for `CCOC(=O)C(=O)Nc1cc(C)no1` here?
**A.** Its growth inhibition is 9.85% (inactive).

**Q.** Which growth inhibition does the source give for `O=CNCC(=O)O` here?
**A.** Its growth inhibition is -3.75% (inactive).

**Q.** For `CC(NC(=O)CNC(=O)OCc1ccccc1)C(=O)O` (stereo not given), which growth inhibition is on record?
**A.** The growth inhibition was 9.35% (inactive).

**Q.** For `CC(=O)Nc1ccc(S(N)(=O)=O)cc1`, which growth inhibition is on record?
**A.** Its growth inhibition is 15.6% (inactive) and 8.55% (inactive).

**Q.** Which growth inhibition does the source give for `Clc1ccc(OCC(COc2ccccc2)Oc2nc(-c3ccccc3)nc(-c3ccccc3)n2)cc1` (stereo not given) here?
**A.** The growth inhibition was 2.25% (inactive).

**Q.** Which growth inhibition does the source give for `COc1ccc(C2=NC(CO)[C@H](c3ccccc3)O2)cc1OC` (stereo not given in full) here?
**A.** The growth inhibition was -13.2% (inactive).

**Q.** With `COc1cc(OC)c(NC(=O)C2=C(C)NC(C)=C(C(=O)Nc3cc(Cl)c(OC)cc3OC)C2c2cccc([N+](=O)[O-])c2)cc1Cl` as the molecule, how does the growth inhibition read?
**A.** Its growth inhibition is 23.9% (inactive).

**Q.** With `CC(=O)OC1c2ccccc2CCCCCCC12OCCO2` (stereo not given) as the molecule, how does the growth inhibition read?
**A.** Its growth inhibition is -36.4% (inactive).

**Q.** For `O=CC(CO)C(C=O)n1ncc2ccccc21` (stereo not given), which growth inhibition is on record?
**A.** The growth inhibition was 7.7% (inactive).

**Q.** Which growth inhibition does the source give for `Cc1c2n(c(=O)[nH]c1=O)C1OC(CO)C(O2)C1N=[N+]=[N-]` (stereo not given) here?
**A.** Its growth inhibition is -17.6% (inactive).

**Q.** Which growth inhibition does the source give for `O=C1NC(=O)C(Cc2ccccc2)(c2cccnc2)N1` (stereo not given) here?
**A.** Its growth inhibition is -17.7% (inactive).

**Q.** For `COC(=O)CC1CCS(=O)(=O)C1` (stereo not given), which growth inhibition is on record?
**A.** The growth inhibition was 6.35% (inactive).

**Q.** With `NC(=O)C(O)c1c[nH]c2ccccc12` (stereo not given) as the molecule, how does the growth inhibition read?
**A.** Its growth inhibition is 1.75% (inactive).

**Q.** With `Cc1ccc(C(=O)/C=C/c2cccc3ccccc23)cc1` as the molecule, how does the growth inhibition read?
**A.** Its growth inhibition is 3.65% (inactive).

**Q.** Which growth inhibition does the source give for `CCN(CC)c1ccc2cc(-c3csc(-c4ccc(N(C)C)cc4)n3)c(=O)oc2c1` here?
**A.** Its growth inhibition is 12.7% (inactive).

**Q.** For `COC(=O)N/N=C(/CCCC(=O)Nc1cccc([N+](=O)[O-])c1)C(C#N)c1ccc(CC#N)cc1` (stereo not given), which growth inhibition is on record?
**A.** Its growth inhibition is -0.1% (inactive).

**Q.** Which growth inhibition does the source give for `COc1ccc2c(c1)OC[C@@H]1c3cc(NS(=O)(=O)c4ccccc4)cc(OCc4ccccc4)c3O[C@H]21` here?
**A.** The growth inhibition was -8.75% (inactive).

**Q.** For `CC1=C2CC(C)(C)CC(=O)C2(C)CCC1=O` (stereo not given), which growth inhibition is on record?
**A.** The growth inhibition was -6.55% (inactive).

**Q.** For `CCCCCCCCCC(=O)N=C(C(N)=O)C(N)=O`, which growth inhibition is on record?
**A.** Its growth inhibition is 18.3% (inactive).

**Q.** With `CC(=O)OCC(O)CS(=O)c1ccc(C)cc1` (stereo not given) as the molecule, how does the growth inhibition read?
**A.** Its growth inhibition is 2% (inactive).

**Q.** For `NCC(=O)NC(Cc1c[nH]c2ccccc12)C(=O)O` (stereo not given), which growth inhibition is on record?
**A.** Its growth inhibition is -4.65% (inactive) and 1.4% (inactive).

**Q.** Which growth inhibition does the source give for `O=[N+]([O-])c1cccc(SSc2cccc([N+](=O)[O-])c2)c1` here?
**A.** The growth inhibition was -16.1% (inactive) and -57% (inactive).

**Q.** Which growth inhibition does the source give for `CCN(CC)CCC(=O)c1ccc(Cl)cc1` here?
**A.** Its growth inhibition is 21.4% (inactive).

**Q.** For `COC(=O)CCC(C)C1CCC2(C)C3=C(C(=O)CC12C)C1(C)CCC(O)C(C)(C)C1=C(O)C3` (stereo not given), which growth inhibition is on record?
**A.** Its growth inhibition is 74.2% (active).

**Q.** With `CCc1cc(C)c(C)cc1O` as the molecule, how does the growth inhibition read?
**A.** The growth inhibition was -31.6% (inactive).

**Q.** Which growth inhibition does the source give for `COc1ccc(Nc2nc3ccccc3nc2-c2cccs2)cc1OC` here?
**A.** Its growth inhibition is -2% (inactive).

**Q.** With `O=C1c2ccccc2S(=O)(=O)c2c1cccc2[N+](=O)[O-]` as the molecule, how does the growth inhibition read?
**A.** Its growth inhibition is -15.4% (inactive).

**Q.** With `COC(=O)[C@H](Cc1c[nH]c2ccccc12)NC(=O)OCC1OC(n2cc(C)c(=O)[nH]c2=O)CC1N=[N+]=[N-]` (stereo not given in full) as the molecule, how does the growth inhibition read?
**A.** Its growth inhibition is -20.4% (inactive).

**Q.** Which growth inhibition does the source give for `CC(=O)N1C(=O)c2cccc([N+](=O)[O-])c2C1=O` here?
**A.** Its growth inhibition is -11.9% (inactive).

**Q.** With `CCOC(=O)C1=C(c2ccccc2)OC(N)=C(C#N)C1c1ccccc1Cl` (stereo not given) as the molecule, how does the growth inhibition read?
**A.** Its growth inhibition is 18.7% (inactive).

**Q.** With `COc1cc2cnc3c4cc(OC(C)C)c(OC)cc4ccc3c2cc1OC` as the molecule, how does the growth inhibition read?
**A.** Its growth inhibition is -15.3% (inactive).
